In PubChem BioAssay one finds z-score data, which are given here for 35 compounds.

Sequence of NADPH oxidase 5 (Homo sapiens) (Q96PH1 whole entry, looked up): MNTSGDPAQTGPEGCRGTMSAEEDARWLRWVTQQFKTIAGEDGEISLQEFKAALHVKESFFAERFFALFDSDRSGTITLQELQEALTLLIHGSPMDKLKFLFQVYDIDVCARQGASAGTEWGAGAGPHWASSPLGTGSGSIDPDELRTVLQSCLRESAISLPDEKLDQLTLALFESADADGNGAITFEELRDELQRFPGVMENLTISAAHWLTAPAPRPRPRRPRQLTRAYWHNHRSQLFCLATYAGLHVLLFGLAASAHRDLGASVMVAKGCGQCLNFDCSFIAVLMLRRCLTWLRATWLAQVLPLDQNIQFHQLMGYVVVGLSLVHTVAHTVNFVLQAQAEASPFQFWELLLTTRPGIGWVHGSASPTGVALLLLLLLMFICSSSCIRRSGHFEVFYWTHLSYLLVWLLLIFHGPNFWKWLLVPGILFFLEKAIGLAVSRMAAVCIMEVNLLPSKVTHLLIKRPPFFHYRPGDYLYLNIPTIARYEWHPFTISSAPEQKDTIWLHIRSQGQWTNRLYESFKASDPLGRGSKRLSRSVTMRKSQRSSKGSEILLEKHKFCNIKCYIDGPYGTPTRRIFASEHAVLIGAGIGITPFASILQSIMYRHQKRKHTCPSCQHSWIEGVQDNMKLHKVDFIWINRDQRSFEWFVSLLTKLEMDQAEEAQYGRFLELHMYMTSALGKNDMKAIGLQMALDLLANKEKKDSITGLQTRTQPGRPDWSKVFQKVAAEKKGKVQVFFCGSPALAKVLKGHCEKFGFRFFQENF

The first assay concerns the target NADPH oxidase 5 (Homo sapiens) (UniProt Q96PH1). Put plainly: NOX5-dependent H2O2 signal modulators, primary screen, NOX inhibitor project, cell-based, HEK293-NOX5, Amplex Red fluorescence (AID 1161). The conditions noted are these: HEK293-NOX5, ionomycin, 45 min, higher = more signal.
Regarding `COC(=O)[C@@]1(Cc2ccc(F)cc2)[C@H]2c3cc(C(=O)N4CCCC4)n(Cc4ccc(Cl)c(C(F)(F)F)c4)c3C[C@H]2CN1C(=O)c1ccccc1`, the z-score was 1.31.

Compound `COCCCNC(=O)[C@@]1(Cc2ccccc2I)c2ccccc2C(=O)N(Cc2ccccc2)[C@H]1c1ccc(CO)cc1` came in with a z-score of 0.242. `CC(=O)NCCCC[C@@H]1NC(=O)[C@@H]2C[C@H](C(=O)NCc3ccc(F)cc3)[C@H](c3ccc(O)cc3)N2C1=O` had a z-score of 1.37. Compound `CCOC(=O)C1=CC[C@@H](c2cccc(Cl)c2)N(S(=O)(=O)c2ccc(C)cc2)[C@H]1c1ccc(C#N)cc1` had a z-score of 0.639. On the same count and under the same terms, the figure for `CCCNC(=O)[C@@]1(C)c2ccccc2C(=O)N(Cc2cc(C(F)(F)F)cc(C(F)(F)F)c2)[C@H]1c1ccc(CO)cc1` is -3.73; for `COC(=O)c1c2oc(c1C(=O)OC)C(=O)N[C@H](Cc1ccccc1)Cn1nncc1C1(CCCCC1)NC(=O)N[C@H](CO)CC2` it is -3.47; for `CN(C)CCCC[C@@H]1NC(=O)[C@@H]2C[C@H](C(=O)NCc3ccc(F)cc3)[C@H](c3cccc(OCCO)c3)N2C1=O` it is 1.55. Still for that read-out and setting: the same measure for `COc1ccc([Si](C)(C)[C@@H]2[C@@H](CCn3cc([C@H](O)c4ccccc4)nn3)O[C@]3(C(=O)N(C)c4ccccc43)[C@H]2C)cc1`: -1.55.

Tested on in the next assay: not listed separately
Put plainly: A549 cell viability effects, profiling panel, calcein-AM fluorescence, 48 h, basal (AID 1162). Note: test concentration not given here. The conditions noted are these: higher = more signal.
Turning to `COc1ccc(C#Cc2ccc3c(c2)[C@]2(C(=O)N3)[C@H](C(=O)N3CCN(c4ncccn4)CC3)[C@H]3C(=O)O[C@H](c4ccccc4)[C@H](c4ccccc4)N3[C@@H]2c2ccc(O)cc2)cc1`, the z-score is -0.125. Still for that read-out and setting: the figure for `CCCC[C@H]1C[C@@H]1[C@@H]1N(P(=O)(c2ccccc2)c2ccccc2)[C@](CO)(c2ccccc2)CC12CC2` is -2.02; for `O=C(N1CCCCC1)[C@]1(CCS(=O)(=O)c2ccccc2)N=C(c2ccc(OCCCO)cc2)O[C@@H]1c1ccccc1` it is -1.64; for `OCCCc1cc[n+](Cc2cccc(OC(F)(F)F)c2)cc1` it is -0.0193. Turning to `COc1ccc([Si](C)(C)[C@H]2[C@H](CC(=O)N3CCC[C@H]3CO)O[C@@]3(C(=O)N(Cc4cccc(N5CCC5=O)c4)c4ccccc43)[C@@H]2C)cc1`, the z-score is -0.246. With `CCCNC(=O)[C@@]1(c2ccc([N+](=O)[O-])cc2)CC(=O)N(CC23CC4CC(CC(C4)C2)C3)[C@@H]1c1ccc(CO)cc1I`, the z-score is -1.29.

On to `CCCNC(=O)[C@@]1(C)c2ccccc2C(=O)N(Cc2cc(F)cc(C(F)(F)F)c2)[C@H]1c1ccc(CO)cc1`, for which the z-score was -0.575.

`C=C[C@H](C)[C@H](OC(=O)Nc1ccc(OC)cc1)c1ccc(O)c2ccccc12`: the z-score was -0.697.

With `O=c1cccc(-c2ccccc2)o1`, the z-score was -1.18.

For the compound `CC1CC/C=C\[C@H]2OC34C=CCN(Cn5nnc6ccccc65)C(=O)[C@H]3N(CCCO)C(=O)[C@@H]4C2C(=O)O1` (stereo partly drawn), the z-score is -0.677. Same read-out and setting: the figure for `COc1ccc(C#Cc2ccc3c(c2)[C@]2(C(=O)N3)[C@H](c3ccc(OCCO)cc3)N3[C@H](c4ccccc4)[C@H](c4ccccc4)OC(=O)[C@H]3[C@@H]2C(=O)Nc2nc3ccccc3s2)cc1` is 1.47; for `C=C(C(=O)CC[C@H](OC(=O)c1cccnc1)c1ccccc1OCCO)C(C)C` it is 0.219. For the compound `C=CC[C@@]1(C(=O)NCCN2CCOCC2)N=C(c2ccc(OCCCO)cc2)O[C@@H]1c1ccccc1CN=[N+]=[N-]`, the z-score is -0.0982. Turning to `C=CCOC(=O)[C@H]1[C@@H]2C(=O)O[C@@H](c3ccccc3)[C@@H](c3ccccc3)N2[C@@H](c2ccc(OCCOC(=O)[C@@H]3C[C@@H]4C(=O)NCC(=O)N4[C@@H]3c3ccc(O)cc3)cc2)[C@]12C(=O)Nc1ccc(I)cc12`, the z-score is -0.566. The same measure, in the same setting: the same measure for `CCOC(=O)C[C@H]1[C@H](OC(=O)c2ccc(C(=O)c3ccccc3)cc2)[C@@H](NC(=O)c2ccc3ccccc3n2)c2cc(OCCCO)ccc2N1C(=O)c1ccc2ccccc2n1`: 0.602. Still for that read-out and setting: the figure for `C=CCC(OC(C)=O)[C@@H]1[C@@H](N(Cc2ccc(-c3cccc(C(F)(F)F)c3)o2)C(=O)Cc2ccc(OC)cc2)c2cc(OCCCO)ccc2N1C(=O)Cc1ccc(OC)cc1` (stereo partly drawn) is 1.92. With `C=CCC(OC(C)=O)[C@@H]1[C@@H](N(Cc2ccc(-c3ccccc3)cc2)C(=O)c2ccc(C)cc2)c2cc(OCCCO)ccc2N1C(=O)Cc1ccc(OC)cc1` (stereo partly drawn), the z-score is 0.837. On the same count and under the same terms, the figure for `C=C(COC)C(=O)CC[C@@H](OC(=O)c1ccccc1-c1ccccc1C(=O)O)c1ccc(CO)o1` is -1.46; for `CN(C)CCCC[C@@H]1NC(=O)[C@@H]2C[C@H](C(=O)NCCCCCN)[C@H](c3ccc(O)cc3)N2C1=O` it is 0.635. Still for that read-out and setting: the figure for `CN(C)CCCN1C(=O)[C@@]2(c3ccc([N+](=O)[O-])cc3)CC(=O)N(C3CCCCC3)[C@@H]2c2ccc(CO)cc21` is -0.397; for `O=C1C2C=CC(C(O)c3cccc4ccccc34)N(n3cnnc3)C2C(=O)N1Cc1ccccc1` (stereo not drawn) it is -0.986; for `COCCCNC(=O)[C@]1(Cc2ccccc2N=[N+]=[N-])N=C(c2ccc(OCCCO)cc2)O[C@@H]1c1ccccc1CN=[N+]=[N-]` it is -1.02.

`C=C(COC)C(=O)CC[C@H](OC(=O)c1cccnc1)c1ccccc1OCCO`: the z-score was -0.414. The same measure, in the same setting: the same measure for `CCOC(=O)N1C(c2ccc(OCCCO)cc2)=NC(C(=O)OC)N1C(=O)OCC` (stereo not drawn): -0.481; for `C=CCOC(=O)[C@H]1[C@@H]2C(=O)O[C@@H](c3ccccc3)[C@@H](c3ccccc3)N2[C@@H](c2ccc(OCCOC(=O)[C@H]3C[C@H]4C(=O)N[C@@H](CCCC[N+](C)(C)C)C(=O)N4[C@H]3c3ccc(O)cc3)cc2)[C@]12C(=O)Nc1ccccc12`: 1.6. The same measure, in the same setting: the same measure for `CC(C)N1C(=O)c2ccccc2[C@](C)(C(=O)NCCCN(C)C)[C@@H]1c1ccc(CO)cc1`: 0.415. Regarding `C=CCC(OC(C)=O)[C@@H]1[C@@H](N(Cc2ccc(-c3ccccc3)cc2)C(=O)c2ccc(C)cc2)c2cc(OCCCO)ccc2N1C(=O)c1ccc2ccccc2n1` (stereo partly drawn), the z-score is 3.36. In the case of `COC(=O)[C@@]1(Cc2ccc(F)cc2)[C@H]2c3cc(C(=O)N4CCCC4)n(Cc4ccc(Cl)c(C(F)(F)F)c4)c3C[C@H]2CN1C(=O)c1ccccc1`, the z-score was -0.463.

Turning to `COCCCNC(=O)[C@@]1(Cc2ccccc2I)c2ccccc2C(=O)N(Cc2ccccc2)[C@H]1c1ccc(CO)cc1`, the z-score was 0.954. On the same count and under the same terms, the same measure for `CC(=O)NCCCC[C@@H]1NC(=O)[C@@H]2C[C@H](C(=O)NCc3ccc(F)cc3)[C@H](c3ccc(O)cc3)N2C1=O`: -0.484; for `CCOC(=O)C1=CC[C@@H](c2cccc(Cl)c2)N(S(=O)(=O)c2ccc(C)cc2)[C@H]1c1ccc(C#N)cc1`: 0.384.

Regarding `CCCNC(=O)[C@@]1(C)c2ccccc2C(=O)N(Cc2cc(C(F)(F)F)cc(C(F)(F)F)c2)[C@H]1c1ccc(CO)cc1`, the z-score was -0.283. The same measure, in the same setting: the same measure for `COC(=O)c1c2oc(c1C(=O)OC)C(=O)N[C@H](Cc1ccccc1)Cn1nncc1C1(CCCCC1)NC(=O)N[C@H](CO)CC2`: 0.876; for `CN(C)CCCC[C@@H]1NC(=O)[C@@H]2C[C@H](C(=O)NCc3ccc(F)cc3)[C@H](c3cccc(OCCO)c3)N2C1=O`: 0.514; for `COc1ccc([Si](C)(C)[C@@H]2[C@@H](CCn3cc([C@H](O)c4ccccc4)nn3)O[C@]3(C(=O)N(C)c4ccccc43)[C@H]2C)cc1`: -0.536.
